The supplement of paper PMC10849652
About 7,900 targets were measured; listed, in parts, are those with a hit and a random draw of the rest. About 0.6% of all pairs of compound and target were hits. Unmarked numbers belong to inactive results.

Legend:
Experiment in all cases: log2 fold change, soluble protein after heating vs DMSO (PISA); higher = thermal stabilisation; K562 cells, 10 uM, 30 min; active = over 0.2 and 3.5 SD of the protein, either way, in both replicates (recomputed)
[1] = compound: CC[C@@H]1C(=O)N(C)c2cnc(Nc3ccc(C(=O)NC4CCN(C)CC4)cc3OC)nc2N1C1CCCC1
Procedure, shortened: (§1)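 K562 cells at 2×10^6 cells/mL were given 10 μM compound for 30 min. Aliquots then went through 3 min of heating across 48°C-58°C, were pooled, and were extracted in PBS with 0.5% NP-40 at 4°C, and the supernatant after 21,000xg for 90 min was quantified by TMTpro 16plex LC-MS/MS with channel sums equalised. Thermal stability relative to control samples, from duplicates, is given as log2 fold change.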

[2] = compound: CC[C@H](C)N1C=C(C2=C(C=C(C=C21)C3=CN=C(C=C3)N4CCNCC4)C(=O)NCC5=C(C=C(NC5=O)C)C)C
Procedure, shortened: as §1

epoxomicin = compound: CC[C@H](C)[C@@H](C(=O)N[C@@H]([C@@H](C)O)C(=O)N[C@@H](CC(C)C)C(=O)[C@]1(CO1)C)NC(=O)[C@H]([C@@H](C)CC)N(C)C(=O)C [epoxomicin]
Procedure, shortened: as §1

[3] = compound: CCn1c(C(=O)N(C2CC2)C2CC2)cc2c3c(ncn3C)c(Nc3cc(C)n(C)n3)nc21
Procedure, shortened: as §1

[4] = compound: CCn1cc(-c2ccnc3[nH]c(-c4cccc(CN(C)C)c4)cc23)c(-c2ccc(NC(=O)N(C)C)cc2)n1
Procedure, shortened: as §1

[5] = compound: CN(C)CC(=O)Nc1ccc2[nH]c(=O)c3ccccc3c2c1
Procedure, shortened: as §1

rosiglitazone = compound: CN(CCOC1=CC=C(C=C1)C[C@H]2C(=O)NC(=O)S2)C3=CC=CC=N3 (racemic) [rosiglitazone]
Procedure, shortened: as §1

[6] = compound: CN1C2=C(C3=C1C(=O)N(N=C3)CC4=CC(=CC=C4)N)SC(=C2)S(=O)C
Procedure, shortened: as §1

[7] = compound: CN1CCC(CNc2ccc3ncc(-c4cccc(OC(F)(F)F)c4)n3n2)CC1
Procedure, shortened: as §1

saracatinib = compound: CN1CCN(CCOc2cc(OC3CCOCC3)c3c(Nc4c(Cl)ccc5c4OCO5)ncnc3c2)CC1 [saracatinib]
Procedure, shortened: as §1

sotrastaurin = compound: CN1CCN(c2nc(C3=C(c4c[nH]c5ccccc45)C(=O)NC3=O)c3ccccc3n2)CC1 [sotrastaurin]
Procedure, shortened: as §1

alvocidib = compound: CN1CC[C@H](c2c(O)cc(O)c3c(=O)cc(-c4ccccc4Cl)oc23)[C@H](O)C1 [alvocidib]
Procedure, shortened: as §1

Tubastatin A = compound: CN1CCc2c(c3ccccc3n2Cc2ccc(C(=O)NO)cc2)C1 [Tubastatin A]
Procedure, shortened: as §1

[8] = compound: CNC(=O)C1=CC=CC=C1NC2=NC(=NC=C2Cl)NC3=C(C=C(C=C3)N4CCOCC4)OC
Procedure, shortened: as §1

defactinib = compound: CNC(=O)c1ccc(Nc2ncc(C(F)(F)F)c(NCc3nccnc3N(C)S(C)(=O)=O)n2)cc1 [defactinib]
Procedure, shortened: as §1

rucaparib = compound: CNCc1ccc(-c2[nH]c3cc(F)cc4c3c2CCNC4=O)cc1 [rucaparib]
Procedure, shortened: as §1

[9] = compound: CNc1nc(-c2ccc3c(N)n[nH]c3c2)cc(N2C[C@@H](C(=O)NC3CCCCC3)CC[C@H]2C)n1
Procedure, shortened: as §1

encorafenib = compound: COC(=O)N[C@@H](C)CNc1nccc(-c2cn(C(C)C)nc2-c2cc(Cl)cc(NS(C)(=O)=O)c2F)n1 [encorafenib]
Procedure, shortened: as §1

[10] = compound: COC(=O)[C@H](CCSC)NC(=O)C1=C(C=C(C=C1)NC[C@H](CS)N)C2=CC=CC=C2
Procedure, shortened: as §1

volasertib = compound: CC[C@@H]1C(=O)N(C)c2cnc(Nc3ccc(C(=O)N[C@H]4CC[C@H](N5CCN(CC6CC6)CC5)CC4)cc3OC)nc2N1C(C)C [volasertib]
Procedure, shortened: as §1

Chain of UniProt Q8NF50 (Q8NF50 whole entry, looked up): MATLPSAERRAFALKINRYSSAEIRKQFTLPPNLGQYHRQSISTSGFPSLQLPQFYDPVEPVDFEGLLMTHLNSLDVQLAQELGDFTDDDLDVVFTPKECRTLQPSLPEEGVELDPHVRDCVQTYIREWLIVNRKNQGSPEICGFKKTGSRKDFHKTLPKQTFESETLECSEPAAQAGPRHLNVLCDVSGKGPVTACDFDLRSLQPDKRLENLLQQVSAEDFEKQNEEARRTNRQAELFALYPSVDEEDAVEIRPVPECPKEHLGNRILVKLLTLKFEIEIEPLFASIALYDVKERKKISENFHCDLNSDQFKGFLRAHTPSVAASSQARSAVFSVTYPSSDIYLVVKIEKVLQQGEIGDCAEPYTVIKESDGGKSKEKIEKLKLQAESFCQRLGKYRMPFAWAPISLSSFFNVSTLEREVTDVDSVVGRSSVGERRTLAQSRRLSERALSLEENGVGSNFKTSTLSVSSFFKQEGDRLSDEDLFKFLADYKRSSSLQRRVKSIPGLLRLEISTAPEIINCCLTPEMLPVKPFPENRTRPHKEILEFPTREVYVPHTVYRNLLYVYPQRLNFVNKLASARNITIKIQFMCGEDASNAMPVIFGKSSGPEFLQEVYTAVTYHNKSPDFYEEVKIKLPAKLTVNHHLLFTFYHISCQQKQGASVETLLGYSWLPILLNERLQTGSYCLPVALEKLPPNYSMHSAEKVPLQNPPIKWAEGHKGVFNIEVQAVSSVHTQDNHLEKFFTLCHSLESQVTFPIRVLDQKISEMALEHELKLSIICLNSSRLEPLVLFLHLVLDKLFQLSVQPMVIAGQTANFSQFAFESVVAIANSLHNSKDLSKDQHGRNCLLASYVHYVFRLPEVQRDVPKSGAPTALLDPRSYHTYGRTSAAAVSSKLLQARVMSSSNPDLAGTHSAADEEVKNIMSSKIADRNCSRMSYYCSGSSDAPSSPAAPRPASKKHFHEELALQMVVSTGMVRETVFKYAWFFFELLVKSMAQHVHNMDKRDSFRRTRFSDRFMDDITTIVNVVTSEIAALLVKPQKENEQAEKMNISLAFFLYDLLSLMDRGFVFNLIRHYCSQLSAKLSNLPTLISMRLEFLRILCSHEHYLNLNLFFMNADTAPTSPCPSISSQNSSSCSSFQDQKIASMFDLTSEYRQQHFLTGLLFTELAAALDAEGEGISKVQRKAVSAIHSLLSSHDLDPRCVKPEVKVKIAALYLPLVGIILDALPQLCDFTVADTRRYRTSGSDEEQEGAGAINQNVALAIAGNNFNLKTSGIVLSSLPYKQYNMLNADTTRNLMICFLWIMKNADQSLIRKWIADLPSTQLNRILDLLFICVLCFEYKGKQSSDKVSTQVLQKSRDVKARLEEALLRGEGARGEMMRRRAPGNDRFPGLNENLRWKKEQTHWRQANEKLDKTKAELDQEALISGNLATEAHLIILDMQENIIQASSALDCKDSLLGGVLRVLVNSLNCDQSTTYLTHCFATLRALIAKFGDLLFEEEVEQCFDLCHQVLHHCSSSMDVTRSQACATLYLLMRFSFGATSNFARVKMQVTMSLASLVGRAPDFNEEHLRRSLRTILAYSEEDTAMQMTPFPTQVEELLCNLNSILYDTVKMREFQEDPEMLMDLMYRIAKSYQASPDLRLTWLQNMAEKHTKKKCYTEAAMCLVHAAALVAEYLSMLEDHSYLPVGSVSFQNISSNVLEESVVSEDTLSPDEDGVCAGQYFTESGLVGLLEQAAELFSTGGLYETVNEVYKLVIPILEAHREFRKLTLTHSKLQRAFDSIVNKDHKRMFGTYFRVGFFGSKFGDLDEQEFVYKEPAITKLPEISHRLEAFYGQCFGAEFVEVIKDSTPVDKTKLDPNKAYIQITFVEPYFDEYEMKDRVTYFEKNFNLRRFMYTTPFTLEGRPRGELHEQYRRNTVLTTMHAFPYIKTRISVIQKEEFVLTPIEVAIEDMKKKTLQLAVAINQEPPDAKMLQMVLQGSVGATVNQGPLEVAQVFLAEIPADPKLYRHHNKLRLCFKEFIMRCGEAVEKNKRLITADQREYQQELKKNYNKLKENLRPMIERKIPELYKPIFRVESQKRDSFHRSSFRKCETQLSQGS
Chain of UniProt Q4LDG9 (Q4LDG9 whole entry, looked up): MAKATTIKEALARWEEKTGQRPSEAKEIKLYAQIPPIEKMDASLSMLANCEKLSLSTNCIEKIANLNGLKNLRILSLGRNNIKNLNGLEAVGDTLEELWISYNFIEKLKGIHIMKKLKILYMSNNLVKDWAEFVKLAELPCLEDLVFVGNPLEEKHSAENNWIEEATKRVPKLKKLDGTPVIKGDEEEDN
Chain of UniProt Q96GQ7 (Q96GQ7 whole entry, looked up): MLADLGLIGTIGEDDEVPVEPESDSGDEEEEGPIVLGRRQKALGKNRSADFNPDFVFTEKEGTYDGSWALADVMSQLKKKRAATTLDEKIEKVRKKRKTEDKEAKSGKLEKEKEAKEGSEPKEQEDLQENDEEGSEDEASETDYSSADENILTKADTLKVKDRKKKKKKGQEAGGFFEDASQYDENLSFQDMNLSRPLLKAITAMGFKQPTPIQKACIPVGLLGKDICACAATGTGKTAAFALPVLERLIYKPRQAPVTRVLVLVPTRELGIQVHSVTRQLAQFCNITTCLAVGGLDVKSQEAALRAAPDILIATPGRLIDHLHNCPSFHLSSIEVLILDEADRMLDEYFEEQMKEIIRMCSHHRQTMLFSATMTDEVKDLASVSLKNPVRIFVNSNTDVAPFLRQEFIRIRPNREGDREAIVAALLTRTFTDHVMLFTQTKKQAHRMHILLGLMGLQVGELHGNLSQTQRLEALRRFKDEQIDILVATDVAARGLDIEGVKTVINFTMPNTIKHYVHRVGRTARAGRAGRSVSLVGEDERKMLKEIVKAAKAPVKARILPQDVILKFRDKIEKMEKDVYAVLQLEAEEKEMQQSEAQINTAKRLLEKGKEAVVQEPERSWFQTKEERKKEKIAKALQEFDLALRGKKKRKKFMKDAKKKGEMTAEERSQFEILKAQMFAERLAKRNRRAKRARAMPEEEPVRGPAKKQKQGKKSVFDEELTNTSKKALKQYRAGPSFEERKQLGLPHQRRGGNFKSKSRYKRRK
Chain of UniProt Q8NDI1 (Q8NDI1 whole entry, looked up): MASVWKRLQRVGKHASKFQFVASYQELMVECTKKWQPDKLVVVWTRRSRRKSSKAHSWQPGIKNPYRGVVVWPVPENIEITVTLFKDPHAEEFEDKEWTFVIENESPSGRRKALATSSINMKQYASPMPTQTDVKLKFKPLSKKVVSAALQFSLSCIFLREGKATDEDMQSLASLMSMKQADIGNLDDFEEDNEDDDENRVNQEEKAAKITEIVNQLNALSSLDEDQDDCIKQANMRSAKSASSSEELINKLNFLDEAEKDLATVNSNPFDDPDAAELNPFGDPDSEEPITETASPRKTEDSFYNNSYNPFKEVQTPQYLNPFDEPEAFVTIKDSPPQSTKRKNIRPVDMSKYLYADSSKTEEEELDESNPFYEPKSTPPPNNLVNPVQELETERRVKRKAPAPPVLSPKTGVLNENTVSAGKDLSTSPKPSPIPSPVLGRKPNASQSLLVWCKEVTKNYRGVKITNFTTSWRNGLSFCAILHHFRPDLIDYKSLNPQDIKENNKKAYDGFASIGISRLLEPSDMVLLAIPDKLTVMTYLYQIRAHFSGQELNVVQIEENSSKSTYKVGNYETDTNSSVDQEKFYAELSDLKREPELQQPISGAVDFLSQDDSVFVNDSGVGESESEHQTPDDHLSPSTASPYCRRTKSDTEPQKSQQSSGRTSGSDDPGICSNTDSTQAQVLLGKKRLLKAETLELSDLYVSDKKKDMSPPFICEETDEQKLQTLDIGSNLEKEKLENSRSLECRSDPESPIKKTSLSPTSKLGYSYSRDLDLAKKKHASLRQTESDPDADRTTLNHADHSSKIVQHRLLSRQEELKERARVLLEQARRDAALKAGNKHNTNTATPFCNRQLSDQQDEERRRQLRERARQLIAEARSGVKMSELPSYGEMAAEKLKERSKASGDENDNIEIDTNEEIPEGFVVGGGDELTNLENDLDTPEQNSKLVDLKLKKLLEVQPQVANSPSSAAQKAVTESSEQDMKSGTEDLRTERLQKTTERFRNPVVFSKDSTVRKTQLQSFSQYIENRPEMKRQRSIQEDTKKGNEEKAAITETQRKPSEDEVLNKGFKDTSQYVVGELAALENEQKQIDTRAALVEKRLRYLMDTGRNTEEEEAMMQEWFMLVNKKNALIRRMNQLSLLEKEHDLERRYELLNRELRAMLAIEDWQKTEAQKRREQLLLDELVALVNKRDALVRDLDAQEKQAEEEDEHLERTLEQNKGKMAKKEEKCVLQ
Chain of UniProt O75822 (O75822 whole entry, looked up): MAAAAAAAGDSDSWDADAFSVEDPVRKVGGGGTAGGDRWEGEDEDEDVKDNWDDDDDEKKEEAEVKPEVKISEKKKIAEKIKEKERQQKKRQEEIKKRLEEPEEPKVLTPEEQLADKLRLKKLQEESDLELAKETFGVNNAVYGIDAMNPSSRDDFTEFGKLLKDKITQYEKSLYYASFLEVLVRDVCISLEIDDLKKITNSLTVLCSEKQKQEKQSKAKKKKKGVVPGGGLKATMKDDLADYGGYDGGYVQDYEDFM
Chain of UniProt P25774 (P25774 whole entry, looked up): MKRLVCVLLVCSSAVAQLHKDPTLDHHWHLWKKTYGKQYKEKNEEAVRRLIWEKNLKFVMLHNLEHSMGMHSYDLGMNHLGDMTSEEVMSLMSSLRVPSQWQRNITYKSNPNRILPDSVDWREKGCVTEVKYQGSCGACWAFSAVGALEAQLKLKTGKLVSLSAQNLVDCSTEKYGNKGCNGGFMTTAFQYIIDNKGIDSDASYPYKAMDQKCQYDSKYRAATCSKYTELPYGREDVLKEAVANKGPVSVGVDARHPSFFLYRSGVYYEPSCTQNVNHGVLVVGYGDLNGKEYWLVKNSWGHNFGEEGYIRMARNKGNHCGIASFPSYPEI

Target | log2 fold change [1] | log2 fold change [2] | log2 fold change (epoxomicin) | log2 fold change [3] | log2 fold change [4] | log2 fold change [5] | log2 fold change (rosiglitazone) | log2 fold change [6] | log2 fold change [7] | log2 fold change (saracatinib) | log2 fold change (sotrastaurin) | log2 fold change (alvocidib) | log2 fold change (Tubastatin A) | log2 fold change [8] | log2 fold change (defactinib) | log2 fold change (rucaparib) | log2 fold change [9] | log2 fold change (encorafenib) | log2 fold change [10] | log2 fold change (volasertib)
DOCK8 (UniProt Q8NF50) | 0.01 | 0.004 | 0.119 | -0.208 | -0.094 | -0.009 | 0.028 | 0.258 | 0.137 | -0.241 | -0.398 | 0.149 | 0.166 | -0.163 | 0.242 | 0.044 | -0.06 | -0.079 | -0.154 | 
F2RL3 (UniProt Q96RI0) |  |  |  | 0.074 |  | 0.012 |  | -0.002 |  | 0.04 |  | 0.004 | 0.082 | -0.051 | 0.009 |  | 0.005 |  | 0.008 | 0.076
EEF1D isoform 3 (UniProt P29692) |  |  |  | -0.067 |  |  |  |  |  |  |  |  | 0.147 | -0.03 |  |  |  |  |  | 
DLK1 (UniProt P80370) | 0.43 (active) |  | 0.012 |  |  | -0.016 |  | 0.127 |  | 0.021 |  | 0.03 |  |  | -0.08 | -0.023 | -0.09 | -0.032 | 0.159 | 
DDX11 (UniProt Q96FC9) |  | 0.128 | 0.099 | -0.018 |  | 0.098 | 0.052 | -0.04 |  | -0.016 | -0.248 |  | -0.034 | -0.035 | -0.052 |  | -0.005 |  | 0.118 | -0.084
EDRF1 (UniProt Q3B7T1) | 0.046 |  | 0.009 | -0.089 | -0.046 |  | 0.004 | 0.006 | -0.014 | 0.104 | 0.012 | -0.006 |  | -0.111 |  | 0.098 | 0.07 | 0.058 |  | 
DDX27 (UniProt Q96GQ7) | -0.033 | 0.1 | -0.184 | -0.084 | 0.116 | -0.009 |  | 0.162 | 0.241 | -0.104 | -0.088 | 0.209 | 0.09 | -0.035 | 0.651 | 0.255 | -0.017 | 0.124 | 0.057 | 
EIF3J isoform 2 (UniProt O75822) |  | -0.079 | 0.025 | 0.03 |  | 0.076 | -0.038 | 0.133 |  | 0.035 | 0.075 |  | -0.082 | -0.021 | -0.085 |  | -0.04 |  | -0.008 | 0.031
CTSS (UniProt P25774) | -0.027 |  |  |  | 0.126 | -0.021 |  | 0.051 | -0.034 | 0.478 (active) | 0.051 | -0.039 | -0.084 |  | 0.074 | 0.258 | 0.134 | -0.074 | -0.012 | 
FAM117B (UniProt Q6P1L5) | -0.054 |  | 0.021 | -0.211 | 0.012 | 0.11 |  | -0.072 | 0.017 | -0.004 |  | -0.117 | 0.084 | -0.035 | -0.494 | -0.013 | -0.223 | -0.092 | -0.341 | 
DOP1A (UniProt Q5JWR5) |  |  | 0.069 | -0.067 |  | 0.121 | -0.026 |  |  |  |  |  |  | -0.052 | 0.164 |  |  |  | -0.083 | 
FADS1 (UniProt F5GYH4) |  |  |  |  |  | 0.026 | 0.238 |  |  |  |  |  | 0.123 |  | 0.06 |  |  |  | 0.123 | 
EIF2AK1 (UniProt Q9BQI3) |  |  | 0.13 | 0.001 | 0.034 | -0.121 | -0.025 | 0.006 | -0.082 | 0.073 | 0.095 | 0.072 | 0.128 | 0.002 | -0.008 |  | -0.09 |  | 0.04 | -0.142
DNAL1 (UniProt Q4LDG9) |  |  | 0.082 |  |  | 0.103 | -0.683 | -0.256 |  | -0.081 |  | -0.121 |  |  | -0.14 |  | 0.062 |  | -0.13 | 
ELOVL7 (UniProt A1L3X0) |  |  | 0.007 | -0.016 |  |  |  | 0.047 |  | -0.018 |  | -0.101 | -0.002 | -0.112 |  |  | -0.093 |  |  | 
ERF (UniProt P50548) |  |  | 0.068 | 0.033 | -0.052 |  |  |  | 0.319 |  | -0.058 |  | 0.377 | 0.069 |  |  |  |  |  | 
DBNL (UniProt Q9UJU6) |  |  |  |  |  |  |  |  |  |  |  | -0.142 |  |  |  |  |  |  |  | 
EHBP1 (UniProt Q8NDI1) | -0.155 |  |  |  | 0.011 |  |  |  | 0.015 |  |  | -0.085 | 0.045 |  |  | 0.135 |  | -0.058 |  | 
DERPC (UniProt P0CG12) | 0.127 | -0.051 |  | 0 | 0.197 | 0.053 | 0.04 | 0.519 (active) | 0.025 | -0.168 |  |  |  | 0.08 | -0.153 | -0.001 | -0.071 | -0.109 | 0.063 | 
ENTR1 (UniProt Q96C92) |  |  |  | -0.03 |  | -0.107 |  | 0.183 |  | -0.131 |  |  |  | -0.03 | 0.022 |  | -0.039 |  | -0.486 (active) | 0.167
